# The full list was thinned out, with the strongest signals kept by preference.
# B1: Thrombomodulin (Mus musculus) (protein)
# chain: ALAKLQPTGSQCVEHECFALFQGPATFLDASQACQRLQGHLMTVRSSVAADVISLLLSQSSMDLGPWIGLQLPQGCDDPVHLGPLRGFQWVTGDNHTSYSRWARPNDQTAPLCGPLCVTVSTATEAAPGEPAWEEKPCETETQGFLCEFYFTASC
# B2: Surfactant Protein D (Human); Neck + Carbohydrate Recognition Domain (NCRD) (Homo sapiens) (protein)
# chain: MLLFLLSALVLLTQPLGYLEAEMKTYSHRTMPSACTLVMCSSVESGLPGRDRDGREGPRGEKGDPGLPGAAGQAGMPGQAGPVGPKGDNGSVGEPGPKGDTGPSGPPGPPGVPGPAGREGALGKQGNIGPQGKPGPKGEAGPKGEVGAPGMQGSAGARGLAGPKGERGVPGERGVPGNTGAAGSAGAMGPQGSPGARGPPGLKGDKGIPGDKGAKGESGLPDVASLRQQVEALQGQVQHLQAAFSQYKKVELFPNGQSVGEKIFKTAQFVKPFTEAQLLCTQAGGQLASPRSAAENAALQQLVVAKNEAAFLSMTDSKTEGKFTYPTGESLVYSNWAPGEPNDDGGSEDCVEIFTNGKWNDIACGEKRLVVCEF
# Key:
# Test in all cases: glycan array binding signal (z-score within array); higher = stronger binding
# [1] = molecular target: GlcNAc(a1-3)Gal(b1-4)GlcNAc; conditions: glycan notation: IUPAC condensed, linker removed
# In short: (§1)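 The Consortium for Functional Glycomics database supplied 3228 glycan arrays, of which those lacking an available protein sequence were dropped. The binding signal, a within-array Z-score, was averaged across arrays of the same protein sequence and across linkers. Negative scores can be read as non-binding.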
# [2] = molecular target: GlcNAc(a1-4)Gal(b1-4)GlcNAc(b1-3)Gal(b1-4)[Fuc(a1-3)]GlcNAc(b1-3)Gal(b1-4)[Fuc(a1-3)]GlcNAc; conditions: glycan notation: IUPAC condensed, linker removed
# In short: as §1
# [3] = molecular target: GlcNAc(b1-2)Man(a1-3)[GlcNAc(b1-4)][GlcNAc(b1-2)Man(a1-6)]Man(b1-4)GlcNAc(b1-4)[Fuc(a1-6)]GlcNAc; conditions: glycan notation: IUPAC condensed, linker removed
# In short: as §1
# [4] = molecular target: GlcNAc(b1-2)[GlcNAc(b1-4)]Man(a1-3)[GlcNAc(b1-4)][GlcNAc(b1-2)Man(a1-6)]Man(b1-4)GlcNAc(b1-4)GlcNAc; conditions: glycan notation: IUPAC condensed, linker removed
# In short: as §1
# [5] = molecular target: Man(a1-2)Man(a1-2)Man(a1-6)[Man(a1-3)]Man; conditions: glycan notation: IUPAC condensed, linker removed
# In short: as §1
# Man(a1-3)[Man(a1-6)]Man = conditions: glycan notation: IUPAC condensed, linker removed
# In short: as §1
# [6] = molecular target: Man(a1-3)[Man(a1-6)]Man(a1-6)[Man(a1-3)]Man(b1-4)GlcNAc(b1-4)GlcNAc; conditions: glycan notation: IUPAC condensed, linker removed
# In short: as §1
# Neu5Ac(a2-3)Gal = conditions: glycan notation: IUPAC condensed, linker removed
# In short: as §1
# [7] = molecular target: Neu5Ac(a2-3)Gal(b1-3)GalNAc; conditions: glycan notation: IUPAC condensed, linker removed
# In short: as §1
# [8] = molecular target: Neu5Ac(a2-3)Gal(b1-3)GalNAc(b1-4)[Neu5Ac(a2-3)]Gal(b1-4)Glc; conditions: glycan notation: IUPAC condensed, linker removed
# In short: as §1
# [9] = molecular target: Neu5Ac(a2-3)Gal(b1-3)GlcNAc(b1-3)GalNAc; conditions: glycan notation: IUPAC condensed, linker removed
# In short: as §1
# [10] = molecular target: Neu5Ac(a2-3)Gal(b1-3)GlcNAc(b1-6)GalNAc; conditions: glycan notation: IUPAC condensed, linker removed
# In short: as §1
# Neu5Ac(a2-3)Gal(b1-4)Glc = conditions: glycan notation: IUPAC condensed, linker removed
# In short: as §1
# [11] = molecular target: Neu5Ac(a2-3)Gal(b1-4)GlcNAc(b1-6)[Gal(b1-3)]GalNAc; conditions: glycan notation: IUPAC condensed, linker removed
# In short: as §1
# [12] = molecular target: Neu5Ac(a2-3)Gal(b1-4)GlcNAc(b1-6)[Neu5Ac(a2-3)Gal(b1-3)]GalNAc; conditions: glycan notation: IUPAC condensed, linker removed
# In short: as §1
# [13] = molecular target: Neu5Ac(a2-3)Gal(b1-4)[Fuc(a1-3)]GlcNAc(b1-3)GalNAc; conditions: glycan notation: IUPAC condensed, linker removed
# In short: as §1
# [14] = molecular target: Neu5Ac(a2-6)GalNAc(b1-4)GlcNAc; conditions: glycan notation: IUPAC condensed, linker removed
# In short: as §1
# [15] = molecular target: Neu5Ac(a2-8)Neu5Ac(a2-3)Gal(b1-4)GlcNAc; conditions: glycan notation: IUPAC condensed, linker removed
# In short: as §1
# [16] = molecular target: Neu5Ac(b2-6)Gal(b1-4)GlcNAc; conditions: glycan notation: IUPAC condensed, linker removed
# In short: as §1
# Neu5Ac(b2-6)GalNAc = conditions: glycan notation: IUPAC condensed, linker removed
# In short: as §1
# Fuc(a1-2)Gal(b1-4)Glc6S = conditions: glycan notation: IUPAC condensed, linker removed; mutation: R343I
# In short: as §1
# Fuc(a1-2)[Gal(a1-3)]Gal = conditions: glycan notation: IUPAC condensed, linker removed; mutation: R343I
# In short: as §1
# [17] = molecular target: Fuc(a1-2)[Gal(a1-3)]Gal(b1-3)GlcNAc; conditions: glycan notation: IUPAC condensed, linker removed; mutation: R343I
# In short: as §1
# [18] = molecular target: Fuc(a1-2)[GalNAc(a1-4)]Gal(b1-4)GlcNAc; conditions: glycan notation: IUPAC condensed, linker removed; mutation: R343I
# In short: as §1
# Fuc(a1-3)GlcNAc = conditions: glycan notation: IUPAC condensed, linker removed; mutation: R343I
# In short: as §1
# [19] = molecular target: Fuc(a1-3)[Gal(b1-4)]GlcNAc(b1-2)Man(a1-3)[Fuc(a1-3)[Gal(b1-4)]GlcNAc(b1-2)Man(a1-6)]Man(b1-4)GlcNAc(b1-4)GlcNAc; conditions: glycan notation: IUPAC condensed, linker removed; mutation: R343I
# In short: as §1
# [20] = molecular target: Fuc(a1-3)[Gal(b1-4)]GlcNAc(b1-2)Man(a1-6)[Gal(b1-4)GlcNAc(b1-2)Man(a1-3)]Man(b1-4)GlcNAc(b1-4)GlcNAc; conditions: glycan notation: IUPAC condensed, linker removed; mutation: R343I
# In short: as §1
# Gal(a1-2)Gal = conditions: glycan notation: IUPAC condensed, linker removed; mutation: R343I
# In short: as §1
# Gal(a1-3)GalNAc = conditions: glycan notation: IUPAC condensed, linker removed; mutation: R343I
# In short: as §1
# Gal(a1-4)GlcNAc = conditions: glycan notation: IUPAC condensed, linker removed; mutation: R343I
# In short: as §1
# [21] = molecular target: Gal(b1-3)[GlcNAc(b1-6)]GalNAc; conditions: glycan notation: IUPAC condensed, linker removed; mutation: R343I
# In short: as §1
# [22] = molecular target: Gal(b1-3)[Neu5Ac(b2-6)]GalNAc; conditions: glycan notation: IUPAC condensed, linker removed; mutation: R343I
# In short: as §1
# [23] = molecular target: Gal(b1-4)GalNAc(a1-3)[Fuc(a1-2)]Gal(b1-4)GlcNAc; conditions: glycan notation: IUPAC condensed, linker removed; mutation: R343I
# In short: as §1
# [24] = molecular target: Gal(b1-4)GlcNAc(b1-6)GalNAc; conditions: glycan notation: IUPAC condensed, linker removed; mutation: R343I
# In short: as §1
# [25] = molecular target: GlcNAc(b1-2)Man(a1-3)[GlcNAc(b1-2)Man(a1-6)]Man(b1-4)GlcNAc(b1-4)GlcNAc; conditions: glycan notation: IUPAC condensed, linker removed; mutation: R343I
# In short: as §1
# GlcNAc(b1-3)Man = conditions: glycan notation: IUPAC condensed, linker removed; mutation: R343I
# In short: as §1
# [26] = molecular target: GlcNAc(b1-4)[GlcNAc(b1-6)]GalNAc; conditions: glycan notation: IUPAC condensed, linker removed; mutation: R343I
# In short: as §1
# [27] = molecular target: Man(a1-2)Man(a1-2)Man(a1-3)Man; conditions: glycan notation: IUPAC condensed, linker removed; mutation: R343I
# In short: as §1
# [28] = molecular target: Man(a1-2)Man(a1-3)[Man(a1-2)Man(a1-6)]Man(a1-6)[Man(a1-2)Man(a1-2)Man(a1-3)]Man; conditions: glycan notation: IUPAC condensed, linker removed; mutation: R343I
# In short: as §1
# [29] = molecular target: Man(a1-2)Man(a1-3)[Man(a1-6)]Man(a1-6)[Man(a1-2)Man(a1-3)]Man(b1-4)GlcNAc(b1-4)GlcNAc; conditions: glycan notation: IUPAC condensed, linker removed; mutation: R343I
# In short: as §1
# [30] = molecular target: Man(a1-2)Man(a1-6)[Man(a1-3)]Man(a1-6)[Man(a1-2)Man(a1-2)Man(a1-3)]Man; conditions: glycan notation: IUPAC condensed, linker removed; mutation: R343I
# In short: as §1
# Man(a1-6)Man = conditions: glycan notation: IUPAC condensed, linker removed; mutation: R343I
# In short: as §1
# [31] = molecular target: Neu5Ac(a2-3)Gal(b1-3)GlcNAc(b1-3)Gal(b1-3)GlcNAc; conditions: glycan notation: IUPAC condensed, linker removed; mutation: R343I
# In short: as §1
# [32] = molecular target: Neu5Ac(a2-3)Gal(b1-3)GlcNAc6S; conditions: glycan notation: IUPAC condensed, linker removed; mutation: R343I
# In short: as §1
# [33] = molecular target: Neu5Ac(a2-3)Gal(b1-4)GlcNAc(b1-3)Gal(b1-4)GlcNAc; conditions: glycan notation: IUPAC condensed, linker removed; mutation: R343I
# In short: as §1
# Neu5Ac(a2-6)GalNAc = conditions: glycan notation: IUPAC condensed, linker removed; mutation: R343I
# In short: as §1
# [34] = molecular target: Neu5Ac(a2-8)Neu5Ac(a2-3)Gal(b1-4)Glc; conditions: glycan notation: IUPAC condensed, linker removed; mutation: R343I
# In short: as §1
binder,measurement,setting,value
B1,glycan array binding signal (z-score),[1],-0.129
same,glycan array binding signal (z-score),[2],0.047
same,glycan array binding signal (z-score),[3],-0.052
same,glycan array binding signal (z-score),[4],1.03
same,glycan array binding signal (z-score),[5],-0.278
same,glycan array binding signal (z-score),Man(a1-3)[Man(a1-6)]Man,0.154
same,glycan array binding signal (z-score),[6],-0.262
same,glycan array binding signal (z-score),Neu5Ac(a2-3)Gal,-0.273
same,glycan array binding signal (z-score),[7],1.07
same,glycan array binding signal (z-score),[8],-0.4
same,glycan array binding signal (z-score),[9],-0.354
same,glycan array binding signal (z-score),[10],0.614
same,glycan array binding signal (z-score),Neu5Ac(a2-3)Gal(b1-4)Glc,2.91
same,glycan array binding signal (z-score),[11],-0.321
same,glycan array binding signal (z-score),[12],-0.43
same,glycan array binding signal (z-score),[13],0.695
same,glycan array binding signal (z-score),[14],-0.193
same,glycan array binding signal (z-score),[15],-0.54
same,glycan array binding signal (z-score),[16],-0.139
same,glycan array binding signal (z-score),Neu5Ac(b2-6)GalNAc,-0.216
B2,glycan array binding signal (z-score),Fuc(a1-2)Gal(b1-4)Glc6S,-0.274
same,glycan array binding signal (z-score),Fuc(a1-2)[Gal(a1-3)]Gal,-0.265
same,glycan array binding signal (z-score),[17],-0.272
same,glycan array binding signal (z-score),[18],-0.266
same,glycan array binding signal (z-score),Fuc(a1-3)GlcNAc,5.51
same,glycan array binding signal (z-score),[19],-0.264
same,glycan array binding signal (z-score),[20],-0.272
same,glycan array binding signal (z-score),Gal(a1-2)Gal,-0.275
same,glycan array binding signal (z-score),Gal(a1-3)GalNAc,-0.268
same,glycan array binding signal (z-score),Gal(a1-4)GlcNAc,-0.27
same,glycan array binding signal (z-score),[21],-0.274
same,glycan array binding signal (z-score),[22],-0.276
same,glycan array binding signal (z-score),[23],-0.263
same,glycan array binding signal (z-score),[24],-0.275
same,glycan array binding signal (z-score),[25],5.45
same,glycan array binding signal (z-score),GlcNAc(b1-3)Man,-0.076
same,glycan array binding signal (z-score),[26],-0.05
same,glycan array binding signal (z-score),[27],4.64
same,glycan array binding signal (z-score),[28],4.37
same,glycan array binding signal (z-score),[29],4.08
same,glycan array binding signal (z-score),[30],4.33
same,glycan array binding signal (z-score),Man(a1-3)[Man(a1-6)]Man; mutation: R343I,0.263
same,glycan array binding signal (z-score),Man(a1-6)Man,-0.261
same,glycan array binding signal (z-score),[31],-0.268
same,glycan array binding signal (z-score),[32],-0.275
same,glycan array binding signal (z-score),[33],-0.278
same,glycan array binding signal (z-score),[12]; mutation: R343I,-0.275
same,glycan array binding signal (z-score),Neu5Ac(a2-6)GalNAc,-0.269
same,glycan array binding signal (z-score),[34],-0.267

# — the supplement of paper PMC8728848
